This is an account of results in PubChem BioAssay (EPA / NIEHS).

Each structure is given as a SMILES string. Several values for one entry are separate records, joined by “and”; a condition that tells them apart may be missing. Identical values can stand only once. The source holds several records for some structures; these can differ, active in one and inactive in another. Activity calls are given as the source filed them. Rule for the calls: active = hit-call score of the fitted dose curve at least 0.9, where 1 is the maximum; inactive = score below 0.9.

Read-out in test [1]: TIMP metallopeptidase inhibitor 1 (TIMP1), TIMP1 (gene 7076)
The experiment in a line: BSK_MyoF_TIMP1: BioMAP Diversity Plus: MyoF Assay for TIMP metallopeptidase inhibitor 1 (TIMP1) Biomarker Activity (AID 2284269). The conditions noted are these: primary human lung fibroblasts. The method in brief:
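Primary human lung fibroblasts, MyoF multiplex system; chemical exposure 24 h; TIMP-1 by ELISA; positive fitting direction vs DMSO control.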

Read-out in test [2]: Matrix Metallopeptidase 1 (MMP1), MMP1 (gene 4312)
Description: BSK_BF4T_MMP1: BioMAP Diversity Plus: BF4T Assay for Matrix Metallopeptidase 1 (MMP1) Biomarker Activity (AID 2284270). To be noted: primary human bronchial epithelial cells with fibroblasts. Summed up:
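Co-culture of human bronchial epithelial cells and dermal fibroblasts; MMP-1 levels measured by ELISA 24 hours after chemical dosing, relative to DMSO. Cytotoxicity checked in parallel cultures by SRB total-protein staining.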

Read-out in test [3]: Matrix Metallopeptidase 3 (MMP3), MMP3 (gene 4314)
Description: BSK_BF4T_MMP3: BioMAP Diversity Plus: BF4T Assay for Matrix Metallopeptidase 3 (MMP3) Biomarker Activity (AID 2284271). The conditions noted are these: primary human bronchial epithelial cells with fibroblasts. Summed up: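 Co-culture of human bronchial epithelial cells and dermal fibroblasts dosed 24 h; MMP-3 measured by ELISA, positive-direction fit versus DMSO. Cytotoxicity tracked by SRB total-protein staining (560 nm) in parallel cultures.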

Read-out in test [4]: Tissue plasminogen activator (tPA), PLAT (gene 5327)
Description: BSK_BF4T_tPA: BioMAP Diversity Plus: BF4T Assay for Tissue plasminogen activator (tPA) Biomarker Activity (AID 2284272). The conditions noted are these: primary human bronchial epithelial cells with fibroblasts. Summed up:
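tPA level quantified by ELISA at 24 h post-treatment in bronchial epithelial/dermal fibroblast co-cultures, gain of signal scored against DMSO baseline. Parallel cultures stained with 0.1% SRB (560 nm) to flag overt cytotoxicity.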

Read-out in test [5]: Plasminogen Activator Inhibitor-1 (PAI1), SERPINE1 (gene 5054)
The experiment in a line: BSK_BF4T_PAI1: BioMAP Diversity Plus: BF4T Assay for Plasminogen Activator Inhibitor-1 (PAI1) Biomarker Activity (AID 2284273). The conditions noted are these: primary human bronchial epithelial cells with fibroblasts. Summed up:
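Co-culture of human bronchial epithelial cells and dermal fibroblasts exposed to compound for 24 h. PAI-1 measured by ELISA; activity fitted in positive direction versus DMSO. Parallel SRB staining assessed overt cytotoxicity.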

Test [6] can be described thus: BSK_BF4T_SRB: Viability Assessment in the BioMAP Diversity Plus: BF4T Assay (AID 2284274). The conditions noted are these: primary human bronchial epithelial cells with fibroblasts. Summed up:
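Co-culture of human bronchial epithelial cells and dermal fibroblasts (BioMAP BF4T) exposed 24 h. Total protein by sulforhodamine B staining (0.1% SRB after 10% TCA fixation, 560 nm) in parallel cultures; fitted vs DMSO.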

Read-out in test [7]: urokinase Plasminogen Activator (uPA), PLAU (gene 5328)
Description: BSK_BF4T_uPA: BioMAP Diversity Plus: BF4T Assay for urokinase Plasminogen Activator (uPA) Biomarker Activity (AID 2284275). The conditions noted are these: primary human bronchial epithelial cells with fibroblasts. The method in brief:
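Co-culture of human bronchial epithelial cells and dermal fibroblasts; uPA quantified by ELISA 24 hours after dosing, fitted relative to DMSO. Parallel SRB total-protein staining assessed overt cytotoxicity.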

Read-out in test [8]: Matrix Metallopeptidase 9 (MMP9), MMP9 (gene 4318)
Description: BSK_BF4T_MMP9: BioMAP Diversity Plus: BF4T Assay for Matrix Metallopeptidase 9 (MMP9) Biomarker Activity (AID 2284276). To be noted: primary human bronchial epithelial cells with fibroblasts. The method, then:
BSK_BF4T is a cell-based, multiplexed-readout assay that uses bronchial epithelial cells and dermal fibroblasts, a human vascular primary cell, with measurements taken at 24 hours after chemical dosing in a microplate: 96-well plate.BSK_BF4T_MMP9 is an assay component measured in the BSK_BF4T assay. It measures MMP-9 antibody related to regulation of gene expression using ELISA technology.Data from the assay component BSK_BF4T_MMP9 was analyzed at the endpoint, BSK_BF4T_MMP9, in the positive analysis fitting direction relative to DMSO as the negative control and baseline of activity. Using a type of binding reporter, gain or loss-of-signal activity can be used to understand protein changes. To generalize the intended target to other relatable targets, this assay endpoint is annotated to the 'protease' intended target family, where the subfamily is 'matrix metalloproteinase'.
The levels of cell surface (or secreted, indicated by the prefix "s") biomarker endpoints were measured by ELISA. Overt cytotoxicity to cells in confluent adherent cultures (all systems other than the BT system) was assessed by measuring total protein levels using sulforhodamine B (SRB) staining in parallel cultures at the time of biomarker measurements, indicated as SRB endpoints. For proliferation assays for adherent cell types, individual cell types are cultured at sub-confluence and relative cell numbers quantified by SRB staining at time points optimized for each system (48 h: 3C and CASM3C systems; 72 h: BT and HDF3CGF systems; 96 h: SAg system). SRB was performed by staining cells with 0.1% SRB after fixation with 10% TCA and reading wells at 560 nm.Viability and proliferation of PBMC (T cells) was quantified by Alamar Blue reduction for the SAg and BT systems. For PBMC viability (referred to as PBMC Cytotoxicity within the assay endpoint names), cells were plated (75,000/well in a 96-well plate) and then chemical samples added for 1 h before addition of activators, SEB and TSST-1 (20 ng/mL final concentration each). Cells were incubated for 90 h. Then, Alamar Blue (20 uL/well) (Invitrogen, Cat DAL1100) was added for 6 h, and the plates were read with a fluorescence microplate reader at 546/580 nm (excitation/emission). For PBMC proliferation, cells were plated and activated as above but incubated for only 16 h prior to addition of Alamar Blue. Plates were read after 6 h.

Read-out in test [9]: Interleukin-8 (IL8), CXCL8 (gene 3576)
Description: BSK_IMphg_IL8: BioMAP Diversity Plus: IMphg Assay for Interleukin-8 (IL8) Biomarker Activity (AID 2284277). The conditions noted are these: primary human endothelial cells with macrophages. The method in brief: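 Co-culture of human venular endothelial cells and macrophages exposed to chemicals for 24 h; IL-8 quantified by ELISA and compared against the DMSO baseline, with SRB total-protein staining in parallel cultures for cytotoxicity.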

Read-out in test [10]: Intercellular Adhesion Molecule 1 (ICAM1), ICAM1 (gene 3383)
Description: BSK_BE3C_ICAM1: BioMAP Diversity Plus: BE3C Assay for Intercellular Adhesion Molecule 1 (ICAM1) Biomarker Activity (AID 2284278). To be noted: primary human bronchial epithelial cells. The method in brief: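 Measured by ELISA: ICAM-1 expressed by primary human bronchial epithelial cells 24 h after compound treatment, with upward-direction fitting versus DMSO vehicle.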

`Sc1ccccc1`: the outcome in [1] was inactive.

As a reminder, the AC50 is the concentration at which the activity in the assay is half-maximal. `O=S(=O)(O)C(F)(F)C(F)(F)C(F)(F)C(F)(F)F`: the outcome in test [1], in [2], in test [3], in test [4], in [5] and in test [6] was inactive. Moreover, the outcome in [7], in test [8] and in test [10] was inactive. In [9], the AC50 was 30 µM (active) and 33.4 µM (active).

For `O=C(O)C(F)(F)C(F)(F)C(F)(F)C(F)(F)C(F)(F)C(F)(F)C(F)(F)C(F)(F)F`, in test [1], the outcome was inactive. Further, the AC50 in test [2] was 48.4 µM (active) and 51.1 µM (active); in [3], 47.4 µM (active) and 55.2 µM (active); in test [4], 35.6 µM (active) and 27.7 µM (active); in [5], 47.5 µM (active) and 46.2 µM (active); in test [6], 43.3 µM (active) and 44 µM (active); in test [7], 50.3 µM (active) and 54.7 µM (active). Besides, the AC50 in test [8] was 44.2 µM (active) and 45.2 µM (active); in [9], 15.8 µM (active) and 5.94 µM (active); in test [10] it was 56.4 µM (active) and 54.7 µM (active).

As for `O=C(O)C(F)(F)C(F)(F)C(F)(F)C(F)(F)C(F)(F)C(F)(F)C(F)(F)C(F)(F)C(F)(F)F`, the AC50 in [1] is 50.6 µM (active) and 37.4 µM (active); in test [2], 14.1 µM (active) and 11 µM (active); in test [3], 18.5 µM (active) and 21.3 µM (active); in test [4] it was 34.6 µM (active) and 17.3 µM (active); in test [5], 22.9 µM (active) and 24.8 µM (active); in [6] it was 17.7 µM (active) and 19.3 µM (active). Moreover, the AC50 was 14.6 µM (active) and 18 µM (active) in [7]; 20 µM (active) and 20.5 µM (active) in [8]; 16.9 µM (active) and 14.6 µM (active) in test [10]. The outcome in test [9] was inactive.

`O=S(=O)(O)C(F)(F)C(F)(F)C(F)(F)C(F)(F)C(F)(F)C(F)(F)F`: the outcome in test [1], in test [2], in test [3], in [4], in [5] and in test [6] was inactive. The result in test [7], in test [8], in [9] and in test [10] was inactive. In addition, in [9], the AC50 is 22.9 µM (active).

Regarding `Oc1c(Cl)c(Cl)c(Cl)c(Cl)c1Cl`, the AC50 in test [1] is 9.53 µM (active).

In the case of `COc1ccc(O)c(C(C)(C)C)c1`, in test [10], the result was inactive.

On to `NS(=O)(=O)C(F)(F)C(F)(F)C(F)(F)C(F)(F)C(F)(F)C(F)(F)C(F)(F)C(F)(F)F`, for which the AC50 in [1] was 35.1 µM (active) and 21.5 µM (active); in [3], 52.2 µM (active) and 49.7 µM (active); in [4], 51.4 µM (active) and 55 µM (active); in test [5], 44 µM (active) and 45.9 µM (active); in test [6] it was 45 µM (active) and 47.5 µM (active); in test [7], 48.2 µM (active) and 44.3 µM (active). The AC50 in test [8] is 23.3 µM (active) and 34 µM (active); in [9], 52.1 µM (active) and 14.9 µM (active); in test [10], 55 µM (active) and 53 µM (active). The outcome in test [2] was inactive.

As to `O=C(O)C(F)(F)C(F)(F)C(F)(F)C(F)(F)C(F)(F)F`, the result in test [1], in [2], in [3], in test [4], in test [5] and in [6] was inactive. In addition, the outcome in [7], in test [8], in test [9] and in test [10] was inactive.
